The list is not random: actives were taken first. Their share in the collection is about 7.3%.
Rab9 prom act: qHTS Assay for Rab9 Promoter Activators. Huh7 Rab9 promoter-luciferase reporter, luminescence, 24 h. actives 2.8% (n = 320,000). Potency, µM (titrated, usually from 9.22 µM), inactives show at the top dose activation, negative = inhibition, hits mostly activators; note: % of control where 0% means no effect; nearly all actives have a fitted effect of over 60% in size
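Measured in stably transfected Huh7 cells bearing a Rab9 promoter–luciferase construct: 24 h compound treatment at 37 °C, followed by luminescence detection.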
uPA surface inh: qHTS for Inhibitors of Cell Surface uPA Generation; cell surface uPA generation assay, qHTS; actives 0.31% (n = 330,000); Potency, µM (series often up to 38.3 µM), without a hit: at the top dose activity change, negative = inhibition, most hits filed as inhibitors; active = well fitted inhibition curve with a large enough effect; inconclusive = small, poorly fitted or top-dose-only effect; inactive = no such curve, though single readings can be large or run the other way; tested in mouse RAW 264.7 cells; note: % is set by controls: 0 for no effect and ±100 for the full control effect; nearly all actives have a fitted effect of over 55% in size
SMN2 splice up: qHTS Assay for Enhancers of SMN2 Splice Variant Expression; Potency, µM (titrated, usually from 46.1 µM), for inactives: top-dose activity change, positive = activation, most hits filed as activators; AID 1458, 2008; HEK293 SMN2-luciferase splicing reporter, luminescence, 30-36 h; actives 2.8% (n = 210,000); note: % of control where 0% means no effect; nearly all actives have a fitted effect of over 55% in size
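HEK293 cells carry an SMN2 minigene-luciferase reporter in which exon 7 inclusion puts luciferase in frame. Cells were seeded at 2000 cells/well, attached for 10-12 hours, then exposed to compounds for 30-36 hours at 37C before ONE-Glo luminescence.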
FLuc counter: qHTS profiling assay for firefly luciferase inhibitor/activator using purifed enzyme and Km concentrations of substrates (counterscreen for miR-21 project); purified FLuc, Km substrates, luminescence inhibition; Potency, µM (titrated, usually from 57.5 µM), inactives show at the highest dose activity change, negative = inhibition, hits mostly inhibitors; actives 6.9% (n = 360,000); AID 588342, 2011;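 note: plate controls were vehicle for no effect and reference inhibitor for full effect; nearly all actives have a fitted effect of over 55% in size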
Target sequence (P08659 whole entry, looked up): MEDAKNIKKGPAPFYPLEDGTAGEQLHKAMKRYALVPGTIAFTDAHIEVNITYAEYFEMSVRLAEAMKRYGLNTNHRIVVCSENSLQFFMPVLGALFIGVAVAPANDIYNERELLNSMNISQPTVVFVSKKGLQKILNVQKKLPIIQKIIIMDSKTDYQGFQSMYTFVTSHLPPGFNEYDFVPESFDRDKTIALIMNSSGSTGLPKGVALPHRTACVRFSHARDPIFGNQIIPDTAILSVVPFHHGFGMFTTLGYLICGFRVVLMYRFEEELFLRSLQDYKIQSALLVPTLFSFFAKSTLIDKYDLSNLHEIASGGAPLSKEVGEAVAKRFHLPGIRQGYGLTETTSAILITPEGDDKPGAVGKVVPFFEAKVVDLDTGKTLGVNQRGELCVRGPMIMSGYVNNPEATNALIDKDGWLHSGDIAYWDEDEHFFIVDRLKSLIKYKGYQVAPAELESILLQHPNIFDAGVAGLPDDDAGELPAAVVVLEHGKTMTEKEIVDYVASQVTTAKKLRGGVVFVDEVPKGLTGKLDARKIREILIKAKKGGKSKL
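Biochemical qHTS of compounds, final roughly 60 µM downward over six points, against 10 nM purified firefly luciferase using Km concentrations of substrates (10 uM D-luciferin, 10 uM ATP) in Tris acetate pH 7.5 buffer; luminescence output.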
ELG1 genotoxic: qHTS screen for small molecules that induce genotoxicity in human embryonic kidney (HEK293T) cells expressing luciferase-tagged ELG1. HEK293T ELG1-luciferase reporter, luminescence, 16 h. Potency, µM (doses to about 46 µM), for the others: top-dose activity change, positive = activation, usual class: activators. actives 1.3% (n = 330,000); note: % of control where 0% means no effect; nearly all actives have a fitted effect of over 60% in size
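Genotoxic stress is detected as increased luminescence from luciferase-tagged ELG1 in HEK293T cells, measured with ONE-Glo after a 16 hr treatment at 37 °C.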
NPC1 prom act: qHTS Assay for NPC1 Promoter Activators. Huh7 NPC1 promoter luciferase reporter, 24 h. Potency, µM (top dose mostly 9.22 µM), for the others: top-dose activation, hits mostly activators. actives 2.4% (n = 320,000); note: % of control where 0% means no effect; nearly all actives have a fitted effect of over 60% in size
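Stably transfected Huh7 (NPC1 promoter→luciferase), 1500 cells/well in Opti-MEM + 10% FBS, 2 h settle, then compound 24 h at 37 °C. Luminescence after 10 min with Amplite reagent.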
Active calls of the source: *; ? = inconclusive; . = no result given. Unless noted, calls come from the whole dose curve; as a rule, active = well fitted curve in the direction sought with a large enough effect; inconclusive = small, poorly fitted or top-dose-only effect, or another doubt; inactive = no such curve, though single readings can be large; an effect the other way counts as inactive or inconclusive. Potency is the fitted concentration of half-maximal effect.

SMILES	Rab9 prom act	uPA surface inh	SMN2 splice up	FLuc counter	ELG1 genotoxic	NPC1 prom act
Cc1ccc(SCc2cn3ccccc3n2)cc1	1.6µM*	-7%	.	5.4µM*	5.2µM*	1.3µM*
CCN(CC)S(=O)(=O)c1ccc(C)c(NC(=O)COC(=O)CNC(=O)c2ccc(C(C)(C)C)cc2)c1	0%	7%	17%	0.54µM*	1%	-1%
COc1cc(/C=N/NC(=O)c2sc3nc(C)cc(C)c3c2N)ccc1O	-7%	5%	.	5.4µM*	9%	-3%
O=C(NCCCc1nc2ccccc2n1Cc1ccc(Cl)cc1)C1CCCCC1	.	.	-4%	?	.	.
O=C(NC1=NCCS1)c1cccc(N2C(=O)c3ccccc3C2=O)c1	0%	-16%	-12%	-12%	0%	-4%
COc1ccc(-c2cn3cccnc3n2)cc1NC(=O)C(C)Oc1ccccc1 (configuration not stated)	-8%	-1%	.	27µM*	-4%	-1%
Cc1cc(C(=O)COC(=O)CC2Sc3ccccc3NC2=O)c(C)n1-c1ccccc1 (configuration not stated)	18%	2%	-9%	6µM*	8%	15%
Cc1ccc(C(=O)NC2CC(C)(C)NC(C)(C)C2)cc1S(=O)(=O)N1CCCCC1	2%	4%	.	-1%	14%	-8%
CCOC(=O)c1cccc(NC(=O)CC2C(=O)N(c3ccccc3)C(=O)N2Cc2ccco2)c1 (configuration not stated)	.	.	.	-10%	.	.
Cc1ccccc1NC(=O)CSc1nc(-c2cccs2)nc2cc(=O)[nH]n12	-3%	.	.	5%	.	2%
O=C(N/N=C/C1CC=CCC1)c1cc(Br)ccc1O (configuration not stated)	1%	3%	6%	13µM*	1%	-1%
CN(Cc1c(C(=O)N/N=C/c2cc(F)ccc2F)nnn1-c1nonc1N)C1CCCCC1	0%	5%	.	1%	5%	-2%
c1ccc(Cc2nc(-c3ccccn3)no2)cc1	2.8µM*	-17%	25µM*	24µM*	?	?
CCC(C)c1ccc2oc(-c3ccc(NC(=O)c4ncn[nH]4)cc3)nc2c1 (configuration not stated)	6%	-3%	26%	2.7µM*	?	15%
N=C(c1ccc([N+](=O)[O-])cc1)N1CCCCC1	-12%	-14%	-8%	-2%	-4%	-3%
O=C(Oc1ccc([N+](=O)[O-])cc1)c1cc(-c2ccccc2)nc2ccccc12	3%	4%	-1%	-4%	-1%	-3%
Nc1cccc(CCc2nc3cc4ccccc4cc3[nH]2)c1	1.6µM*	-8%	5.6µM*	19µM*	18µM*	27%
O=[N+]([O-])c1ccc(Cl)c(-c2ccc(/C=N/c3c(-c4ccco4)nc4ccccn34)o2)c1	?	-2%	22%	-19%	2%	19%
O=C(Nc1ccc(CN2CCOCC2)cc1)c1ccc(F)cc1	?	-3%	.	21µM*	?	?
CCOc1ccc(CCNC(=O)c2cnc3sc(N4CCC(C)CC4)nn3c2=O)cc1	.	.	.	1%	.	.
COc1ccc(C(=O)Nc2ccc(C(F)(F)F)n(C)c2=O)cc1	2.2µM*	1%	14µM*	?	?	2.8µM*
Cc1cc(Br)cc2c(C(=O)NCC3CCCO3)cc(-c3ccccc3)nc12 (configuration not stated)	17%	23%	.	1.3µM*	?	12%
CC(=C\c1ccccc1)/C=C1/SC(=S)N(C(C(=O)O)C(C)C)C1=O (configuration not stated)	1%	7%	-2%	27µM*	0%	1%
C/C(=N\NC(=O)c1cc(C)[nH]n1)c1ccc(-c2ccccc2)cc1	17%	1%	.	-17%	14%	26%
CCOc1ccc(/C=C/C(=O)NCc2ccccc2)cc1	-2%	-2%	6%	15µM*	8%	2%
COc1cc2ccccc2cc1C(=O)Nc1ccc(Cc2ccncc2)cc1	14%	-15%	-4%	?	-16%	12%
CSc1nc(=O)c2c(n1C)NC(=O)CC2c1cc(F)cc(F)c1 (configuration not stated)	.	.	.	-12%	.	.
COc1ccc(OC)c(NC(=O)CSC2=Nc3ccccc3C3=NC(CCC(=O)NCc4ccco4)C(=O)N23)c1 (configuration not stated)	.	.	.	3%	.	.
CCN(C(C)=O)c1nnc(CSc2nc3ccccc3s2)s1	?	-3%	-20%	?	8.2µM*	?
Cc1cccc(C(C)C)c1NC(=O)c1ccc2c(c1)CCCN2S(C)(=O)=O	.	.	-20%	-4%	.	.
